From PubChem BioAssay (NCI)
Several values for one entry are separate records, joined by “and”; a condition that tells them apart may be missing. Identical values can stand only once. This is part of a sample that, as a whole, favours compounds with a hit. Of some 79,000 tested, about 15% had one in any assay. A number with no mark means an inactive call. Activity calls are given as the source filed them. Rule as the data show it: active = growth inhibition above about 70%; inactive = the rest.

How the values were obtained:
[1] = NCI Yeast Anticancer Drug Screen. Data for the rad50 strain (AID 155);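 also: 0% = growth of vehicle-only cultures of the same strain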; settings: S. cerevisiae rad50 strain growth inhibition, active compounds read high; at 50.0 µM unless noted
Method in brief: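 Growth of the mutant yeast was measured after compound exposure and referenced to vehicle-treated cultures.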

[2] = NCI Yeast Anticancer Drug Screen. Data for the mec2-1 strain (AID 157); settings: S. cerevisiae mec2-1 strain, active compounds read high; at 50.0 µM unless noted
Method in brief: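 Growth inhibition is read against vehicle-treated controls after compound exposure of the mec2-1 yeast strain, which is defective in DNA damage repair or cell cycle control.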

[3] = NCI Yeast Anticancer Drug Screen. Data for the sgs1 mgt1 strain (AID 161);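 also: 0% = growth of cultures given vehicle only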; settings: S. cerevisiae sgs1 mgt1 strain, active compounds read high; at 50.0 µM unless noted
Method in brief: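 Growth of a repair-deficient yeast mutant was monitored after compound treatment and expressed as inhibition relative to vehicle-treated cultures.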

[4] = NCI Yeast Anticancer Drug Screen. Data for the bub3 strain (AID 167); settings: S. cerevisiae bub3 mutant strain, active compounds read high; at 50.0 µM unless noted
Method in brief: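 Whole-cell yeast assay. The mutant strain was incubated with compounds, and growth inhibition was determined by comparison with vehicle-treated cells.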

[5] = NCI Yeast Anticancer Drug Screen. Data for the mlh1 rad18 strain (AID 175); settings: S. cerevisiae mlh1 rad18 strain growth inhibition, active compounds read high; at 50.0 µM unless noted
Method in brief: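 Cells of a genetically altered yeast strain, deficient in DNA damage repair, were treated with compound. Their growth was then compared with that of vehicle-treated cultures to give inhibition.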

[6] = NCI Yeast Anticancer Drug Screen. Data for the cln2 rad14 strain (AID 165);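 also: 0% = growth equal to vehicle treated cultures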; settings: S. cerevisiae cln2 rad14 strain, active compounds read high; at 50.0 µM unless noted
Method in brief: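 Growth inhibition, relative to vehicle-treated controls, is the read-out. The test organism is a yeast strain with defined genetic alterations, cln2 rad14.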

Compound | growth inhibition [1] | growth inhibition [2] | growth inhibition [3] | growth inhibition [4] | growth inhibition [5] | growth inhibition [6] [%]
CCN(CC)CCNC(=O)c1cc(N2CCOCC2)ccn1 | 23.3% | 11.7% | 18.5% | 30.6% | 45.5% | 
c1cc(-c2cnc(-c3ccc4c(c3)CCCO4)o2)ccn1 | 40.5% | 29.9% | 31.6% | 46.5% | 44.1% | 
CC(=O)C(C(C)=O)=C1CCCC(O)O1 (stereo not given) | 20.4% | -0.7% | 4.55% | 2.65% | 13.1% | 
CCOC(=O)c1ccc(Cn2c(C)cc(=O)n(Cc3ccc(C(=O)OCC)cc3)c2=O)cc1 | 0.25% | -14.1% | -9.9% | 4.05% | -7.7% | 
Nc1ncnc2c1nc(Cl)n2C1OC2COP(=O)(O)OC2C1O (stereo not given) | -15.9% and -13.3% | -8.05% and 3.45% | -20.7% and -0.55% | -27.1% and -41.8% | -13.8% and -10.6% | 
C#CCN(Cc1ccc2nc(-c3ccccc3)c(Cl)nc2c1)c1cc(OC)c(OC)c(OC)c1 | 14.8% | -12.6% | -16.9% |  | 4.75% | -23.4
CCOC(OCC)C1(C)CC=CCC1 (stereo not given) | 20.4% | 11.3% | 5.05% | 3.15% | 6.4% | 
O=C(NNC(=O)c1ccc(Cl)c(Cl)c1)c1ccccc1 | -13.8% | 3.1% | -6.05% | 2.75% | -15.9% | 
Cc1ccc(N=Nc2ccc(C)cc2NC(=O)c2cccc3ccccc23)cc1 | -12.6% | -8% | -12.2% | -1.95% | -2.7% | 
O=C(N/N=C(\c1nc2ccc(Cl)cc2[nH]c1=O)C(O)c1ccccc1Cl)c1ccncc1 (stereo not given) | 16.6% | 20% | 8.7% |  | 37% | 18.7
COc1ccc(OC)c2[nH]c(=O)c(C)nc12 | 7.15% | 1.85% | 5.75% | 4.35% | -4.3% | 
Cc1cc(OCC(=O)O)cc(C)c1C | 1% | -8.5% | -15.1% | -4.55% | -1.45% | 
Cc1ccc(N[P+](c2ccccc2)(c2ccccc2)c2ccccc2)cc1.[Cl][Fe]([Cl])([Cl])[Cl] | 44.1% | 3% | 22.9% | 11.7% | 12.6% | 
O=C(/C(Cl)=N/O)c1ccc(O)c(O)c1 | 30.3% | 14.8% | 18.2% | 47.2% | 19.9% | 
c1ccc(CSCc2cnc[nH]2)cc1 | -1.3% | 0.6% | -1.95% | 5.7% | -6.95% | 
O=c1cc(N2CCOCC2)n2ccccc2n1 | -4.4% | -4.15% | 8% | -8.35% | 8.1% | 
CCC(=O)c1ccc(OC)cc1OC | -13.6% | 1.25% | -4.8% | 4.4% | -20.1% | 
COC(=O)c1ccc(N=NN(C)CN=[N+]=[N-])cc1 | 13.3% | 19.7% | 21.2% | 11.3% | 3.15% | 
COc1ccc2oc3c(OC)c(OC)c(OC)cc3c(=O)c2c1 | -11.3% | -21.6% | -4.95% | 12.6% | -15.8% | 
COC(=O)CCC(C)C1CCC2(C)C3=C(C(=O)CC12C)C1(C)CCC(O)C(C)(C)C1=C(O)C3 (stereo not given) | 81.7% (active) | 74.2% (active) | 77.6% (active) | 70.8% (active) | 83.8% (active) | 

Compound | growth inhibition [1] | growth inhibition [2] | growth inhibition [3] | growth inhibition [4] | growth inhibition [5] | growth inhibition [6] [%]
Nc1nc(N)c2ncn(Cc3ccccc3)c2n1 | -41.2% | -34.4% | -9.95% | -16.1% | -13.9% | 
O=C(CCCCl)N1CCCCCC1 | -5.25% | 11.6% | -17.5% | 15.1% | 5.7% | 
CC(=O)N(CCC(C)C)CCC(C)C | 17.9% | 2.3% | 5.5% | -8.05% | -11.2% | 
O=C1CSC(c2ccccc2Cl)N1c1n[nH]c(=S)s1 (stereo not given) | -13.8% | -17.6% |  | -23.6% | 1% | -55
COc1ccc(NC(=O)C(C)Oc2ccc(OCC3CCCCC3)cc2)cc1 (stereo not given) | -22.9% | -40.5% |  | -56.9% | -29.6% | -26.1
O=C1c2cc3c(cc2CC12Cc1cc4c(cc1C2=O)CCC4)CCCC3 (stereo not given) | 6.45% | -52.5% |  | 0.35% | -22.5% | -29.1
CC(=O)C(C)(CCN(C)C)c1ccccc1 (stereo not given) | 6.5% | 4.4% |  | 6.55% | 12.8% | -10.3
CC1CCC2(OC1)OC1CC3C4CCC5CC(O)CCC5(C)C4C(O)CC3(C)C1C2C (stereo not given) | 42.5% | 5.65% |  | 52.1% | 24.1% | 36.8
C=CCOC(=O)CCCC1=NC2=CC=CC3=NC(C)=NC(=N1)N23 | -1.1% | 2.35% |  | -17.3% | 1.2% | 12.2
Cc1ccc(Cl)cc1NC(=O)Nc1ccccc1Cl | 11.5% | 12.2% |  | 8.85% | -11% | -12.2
O=S1(=O)OCCOS(=O)(=O)C1C1c2ccccc2-c2ccccc21 | 13.4% | 2.95% |  | -1.25% | -32.3% | 7.6
CCOc1ccccc1N=C(NC(=O)CC)SC | 39% | 26.8% |  | 32.3% | 52% | 12.1
COc1ccc(/C(CC2OC(=O)c3ccccc32)=N\NC(=O)C[N+](C)(C)C)cc1 (stereo not given) | 6.1% | -10.8% |  | 12.1% | 8.5% | 7.55
Cc1ccc(C)c(CCCCS(=O)(=O)O)c1 | -27.9% | -8.1% |  | 1.2% | -7.6% | -40.4
S=C(c1ccccc1)c1cccc2ccccc12 | 57% | 15.1% |  | -3.55% | 36.9% | 2.8
O=C(Nc1ccccc1)Nc1ccc([N+](=O)[O-])cc1[N+](=O)[O-] | 25.5% | 5.95% |  | 11.9% | 20.6% | 19.7
CN(C)c1ccc(/[N+]([O-])=N/N2C(=O)c3ccccc3C2=O)cc1 | -25.1% | -24.4% |  | -22.9% | -25.5% | -52
COc1ccc(C2=NC(CO)[C@H](c3ccccc3)O2)cc1OC (stereo not given in full) | 2.35% | -13.2% |  | -3.75% | -7.15% | 17.4
BrCC(Br)C1OCCCO1 (stereo not given) | 18.4% | 18.1% |  | 5.25% | 34.6% | 22.4
